Assay results as given in the supplement of paper PMC10338343.
± gives the standard deviation.

System: MILI (PIWIL2) piRISC loaded with L1MC piRNA (26 nt)
Experiment: pre-steady-state target cleavage rate (min^-1); guide: L1MC piRNA 5'p-UAACUAAAUACUAUGCAAGCUGUAGG; MIWI and MILI are mouse PIWI proteins and EfPiwi is from a freshwater sponge; tags in brackets are library labels; higher = faster piRNA-guided slicing of the target
Outline: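 The method was Cleave-'n-Seq, in which uncleaved targets from a transcribed, DNA-blocked target RNA library were sequenced after exposure to active affinity-purified piRISC carrying one synthetic guide, with or without GTSF1 partner protein. Reactions contained 0.1 nM library, 1 nM piRISC and, where present, 500 nM GTSF1 in HEPES–potassium acetate buffer at 33 °C for 0–8 or 0–960 min. Reads were normalised to depth and to weakly complementary targets, three trials were pooled, and k3 was capped at 0.0001 min^-1. The pre-steady-state cleavage rate came from a burst-and-steady-state fit.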

[1] = auxiliary factor: 500 nM mouse GTSF1
[2] = auxiliary factor: none (no GTSF1)

Sequence | pre-steady-state target cleavage rate [1] | pre-steady-state target cleavage rate [2]
UCCUGGAUGUGCAUGCAUAGUAUUUUGUUA | 0.0798 ± 0.018 | 0.00327 ± 0.0032
UCCUGGAUCACCUUGCAUUGUAUUUAGUUA | 0.094 ± 0.015 | 0.00486 ± 0.0032
UCCUGGAUGAGCUUGGUUAGUAUUUAGUUA | 0.195 ± 0.02 | 0.0158 ± 0.0039
UCCUGGAUGACCUUGCUUAGUAUUUAGUUA | 0.114 ± 0.019 | 0.00599 ± 0.0028
UCCUGGAUGUGCUUGCAUUGUAUAUAGUUA | 0.0696 ± 0.012 | 0.00543 ± 0.0026
UCCUGGAUGUGCUUGCUAUGUAUUUAGUUA | 0.00774 ± 0.0037 | 0.00498 ± 0.0024
UCCUGGUACAGCAUGCAUAGUAUUUACUUA | 0.0914 ± 0.025 | 0.00419 ± 0.0038
UCCUGGAUGAGCUUGGUUAGUAUUUAGUAA | 0.175 ± 0.027 | 0.0063 ± 0.0023
UCCUGGUCCAGCUUGCAUAGUAUUUAGUUA | 0.232 ± 0.02 | 0.0129 ± 0.0037
UCCUGGAUGUCCUUGCAUGGUAUUUAGUUA | 0.0346 ± 0.011 | 0.00814 ± 0.0026
UCCUGGAUGUCGAUGCAUAGUAGUUUAGUUA | 0.0201 ± 0.005 | 0.00577 ± 0.0027
UCCUGGAUCAGCUUGGUUAGUAUUUAGUAA | 0.256 ± 0.031 | 0.00444 ± 0.0025
UCCUGCUACAGUCUUGCAUAGUAUUUAGUUA | 0.222 ± 0.021 | 0.00875 ± 0.0023
UCCUGGAUCAGCUUGGUAAGUAUUUAGUUA | 0.0316 ± 0.0076 | 0.00588 ± 0.0023
UCCUGGUACAGGUUGCAUAGUAAUUAGUUA | 0.325 ± 0.041 | 0.00664 ± 0.0029
UCCUGGAUGUCGAAGUAUAGUAUUUAGUUA | 0.0142 ± 0.004 | 0.00325 ± 0.002
UCCUGGAUGUGCAUGCAUAGUAUAUAGUUA | 0.19 ± 0.029 | 0.00367 ± 0.0031
UCCUGGAUGUGCUUGCAAGUAUUUAGUUA | 0.00781 ± 0.0036 | 0.00503 ± 0.0024
UCCUGGAUGUGCUUGCAUUGUAUUAAGUUA | 0.0663 ± 0.014 | 0.00354 ± 0.0033
UCCUGGAUGUCCUUGCAUUGUAUUAAGUUA | 0.0479 ± 0.012 | 0.00424 ± 0.0019
UCCUGCUACAGCUUGGAUAGUUUUUAGUUA | 0.0668 ± 0.012 | 0.00289 ± 0.0027
UCCUGGAUGAGCUUGGAUAGUAUAUAGUUA | 0.122 ± 0.017 | 0.00462 ± 0.0024
UCCUGGAACCGCUUGCAUAGUAUUUAGUUA | 0.265 ± 0.015 | 0.0108 ± 0.002
UCCUGGUACUGCUUGGAUAGUAUUUAGUUA | 0.179 ± 0.029 | 0.00767 ± 0.0042
UCCUGGAUGAGCUUGCAAAGUAUAUAGUUA | 0.148 ± 0.02 | 0.00576 ± 0.0029
UCCUGGAUGUCGUUGCAUAGUAUAAAGUUA | 0.0728 ± 0.018 | 0.00407 ± 0.0022
UCCUGGUACAGCAUCCAUAGUAUUUAGUUA | 0.262 ± 0.077 | 0.00374 ± 0.0027

Sequence | pre-steady-state target cleavage rate [1] | pre-steady-state target cleavage rate [2]
UCCUGGAUGUGCUUGCUUUGUAUUUAGUUA | 0.0124 ± 0.0051 | 0.00696 ± 0.0024
UCCUCCUACAGCUUGAUAGUAUUUAGUUA | 0.147 ± 0.014 | 0.00404 ± 0.0022
UCCUGGAUGUCGUUACAUAGUAUUUAGUUA | 0.105 ± 0.011 | 0.00442 ± 0.0022
UCCUGGAUGUCGAUGCAAAGUAUUUAGUUA | 0.00863 ± 0.0026 | 0.0036 ± 0.0027
UCCUGCUACAGGUUGCAUUGUAUUUAGUUA | 0.141 ± 0.019 | 0.0103 ± 0.0026
UCCUGGAUGAGCUUGCAUAGUAUUUAGUAUA | 0.218 ± 0.028 | 0.00501 ± 0.0033
UCCUGGAACUCGUUGCAUAGUAUUUAGUAA | 0.165 ± 0.021 | 0.00378 ± 0.002
UCCUGGAUGUCGUUGCAUAGUGUUUAGUUA | 0.0461 ± 0.01 | 0.00452 ± 0.0029
UCCUGGAUGUCCUUGCAUAGUUUUAAGUUA | 0.0115 ± 0.0059 | 0.00312 ± 0.0026
UCCUGGAUGUCCAAGCAUAGUAUUUAGUAA | 0.0187 ± 0.0069 | 0.00309 ± 0.0027
UCCUGGAUGAGCUUGAUAGUAUUUAGUUA | 0.017 ± 0.0068 | 0.00442 ± 0.0028
UCCUGGAUGUGCUUGCAUAGUAUUCUAGUUA | 0.193 ± 0.045 | 0.00428 ± 0.0034
UCCUGGAUGAGCUUGCAUAGAUUUUAGUUA | 0.0099 ± 0.0044 | 0.00304 ± 0.0029
UCCUGGAUGAGCUUGCAAAGUAUUUAGUAA | 0.085 ± 0.015 | 0.00635 ± 0.0025
UCCUGGAAGAGCUUGCAUAGUAUAUAGUUA | 0.173 ± 0.019 | 0.00457 ± 0.0025
UCCUGGAUGUCCUAGCAUAGUUUUUAGUUA | 0.0106 ± 0.0049 | 0.00512 ± 0.0022
UCCUGGAUGUCGAAGCAUAGUAUUUAAGUUA | 0.064 ± 0.0095 | 0.00425 ± 0.0022
UCCUGGAUGUCCUUGCUUAGUAUUUUGUUA | 0.0587 ± 0.018 | 0.00384 ± 0.003
UCCUGGAUCAGCUUGCAAAGUAUUUUGUUA | 0.1 ± 0.018 | 0.00456 ± 0.0025
UCCUGGAUGUCGAAGCAUAGUUUUUAGUUA | 0.00892 ± 0.0039 | 0.00397 ± 0.0017
UCCUGGAUGUCGAUGCAUAGUAUUUAGUAA | 0.108 ± 0.015 | 0.00268 ± 0.0024
UCCUGGAUCAGCUUGCUUUGUAUUUAGUUA | 0.11 ± 0.015 | 0.0038 ± 0.0028
UCCUGGAUGUCGAUGCAUAGUAUUUAGUUG [g2:g17:cont:t1G] | 0.0776 ± 0.013 | 0.00604 ± 0.0026
UCCUGGAUGUCGUUGGAUACUAUUUAGUUA | < 0.0001 | < 0.0001
UCCUGGAUGUCGAUGCAUAGUAUUUAGUA | 0.0708 ± 0.011 | 0.00401 ± 0.0022
UCCUGGAUGUGCUUGCUUAGUAUAUAGUUA | 0.0668 ± 0.011 | 0.00411 ± 0.0025
UCCUGGAUCAGCUUGCAUAGAUUUUAGUUA | 0.0267 ± 0.007 | 0.00395 ± 0.0023
